Measured values from PubChem BioAssay (NCI).
About 79,000 compounds went through this panel and 15% of them were active in at least one assay; those are over-represented in the sample as a whole. Rule as the data show it: active = growth inhibition above about 70%; inactive = the rest.

What was measured:
[1] = NCI Yeast Anticancer Drug Screen. Data for the rad50 strain (AID 155);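 also: 0% = growth of vehicle-only cultures of the same strain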; settings: S. cerevisiae rad50 strain growth inhibition; at 50.0 µM; active compounds read high
Procedure, shortened: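 Yeast carrying a defined DNA repair defect were exposed to test compounds, and growth was compared with vehicle-treated controls to give percent inhibition.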

[2] = NCI Yeast Anticancer Drug Screen. Data for the mec2-1 strain (AID 157); settings: S. cerevisiae mec2-1 strain, at 50.0 µM, active compounds read high
Procedure, shortened: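 Vehicle-treated cultures served as reference for growth inhibition of compound-exposed mec2-1 yeast.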

[3] = NCI Yeast Anticancer Drug Screen. Data for the sgs1 mgt1 strain (AID 161);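 also: 0% = growth of cultures given vehicle only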; settings: S. cerevisiae sgs1 mgt1 strain, at 50.0 µM, active compounds read high
Procedure, shortened: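 Mutant yeast exposed to compound; growth scored against vehicle-only wells.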

[4] = NCI Yeast Anticancer Drug Screen. Data for the cln2 rad14 strain (AID 165);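 also: 0% = growth equal to vehicle treated cultures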; settings: S. cerevisiae cln2 rad14 strain, at 50.0 µM, active compounds read high
Procedure, shortened: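 Each compound was tested on cln2 rad14 yeast. Inhibition of growth was calculated against vehicle-exposed controls.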

[5] = NCI Yeast Anticancer Drug Screen. Data for the bub3 strain (AID 167); settings: S. cerevisiae bub3 mutant strain, at 50.0 µM, active compounds read high
Procedure, shortened: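 Compounds were applied to a genetically altered yeast strain carrying a cell-cycle control defect. Growth inhibition was scored against vehicle-treated controls.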

[6] = NCI Yeast Anticancer Drug Screen. Data for the mlh1 rad18 strain (AID 175); settings: S. cerevisiae mlh1 rad18 strain growth inhibition; at 50.0 µM; active compounds read high
Procedure, shortened: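 Vehicle-treated cultures served as the reference for growth inhibition in a yeast strain carrying DNA damage repair alterations exposed to each compound.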

Measured: growth inhibition

CC/C=C\C/C=C\C/C=C\CCCCCCCC(=O)OC(COC(=O)CCCCCCCCCCCCCCCCC)COC1OC(CO)C(O)C(O)C1O (stereo unspecified)
inactive: [1] 38.4% | [2] 8.55% | [3] 31.8% | [4] -3.4% | [5] 32.2% | [6] 33.4%

COC(=O)C(C(=O)C(=O)NC1=C(Cl)C(=O)c2ccccc2C1=O)c1csc(-n2nc(-c3ccccc3)cc2-c2ccccc2)n1 (stereo unspecified)
inactive: [1] -0.4% | [2] -26.6% | [3] -14.4% | [4] 0.85% | [5] 26.1% | [6] -5.4%

CC(C)=CCC/C(C)=C\COC=O
inactive: [1] 23% | [2] 12.4% | [3] 18.9% | [4] 6.45% | [5] 13.8% | [6] 50.9%

CC(C)NC(=O)C1C2C=CC(CC2)C1C(=O)NC(C)C (stereo unspecified)
inactive: [1] 6.2% | [2] 20.1% | [3] 22.6% | [4] -5.7% | [5] 11.3% | [6] 10.2%

COC1=CC(=O)C=C(OC)C1=O
inactive: [1] -2.55% | [2] -12.8% | [3] -28.6% | [4] 6.25% | [5] -25.4% | [6] -11.6%

CC(=O)Nc1ccc(N=Nc2c(C)nn(C(=N)N)c2C)cc1
inactive: [1] -5.45% | [2] -8.55% | [3] 0.45% | [4] 0.6% | [5] -4.2% | [6] 9%

CC(=O)OCC12CCC(C)=CC1O[C@H]1[C@@H](OC(C)=O)[C@H](OC(C)=O)[C@]2(C)[C@@]12CO2 (stereo partly specified)
inactive: [1] 24.6% | [2] -17.4% | [3] -19.6% | [4] 42.4% | [5] -14.6% | [6] 30.9%

COC(=O)Cc1ccccc1C(c1ccccc1)c1ccccc1
inactive: [1] -1.85% | [2] -0.4% | [3] 9.7% | [4] 6.7% | [5] 13.8% | [6] -0.65%

O=S1(=O)C2C=CC1CCCC2
inactive: [1] 3.35% | [2] -12.7% | [3] -6.9% | [4] -30.9% | [5] -11.6% | [6] 2.05%

Cc1cccc(NC(=O)c2ccc(Cl)c(Cl)c2)c1
inactive: [1] 11.3% | [2] 13.7% | [3] -0.25% | [4] -65.6% | [5] 30.4% | [6] -8.65%

CNc1nc(SC)nc2[nH]ncc12
inactive: [1] 7.1% | [2] -9.2% | [3] 2.45% | [4] -3.2% | [5] 23% | [6] 2.05%

COC1/C=C\OC2(C)Oc3c(C)c(O)c4c(O)c(c(/C=N\NC(=O)CC(=O)N/N=C/c5c6c(O)c7c(O)c(C)c8c(c7c5O)C(=O)C(C)(O/C=C/C(OC)C(C)C(OC(C)=O)C(C)C(O)C(C)C(O)C(C)/C=C/C=C(C)C(=O)N6)O8)c(O)c4c3C2=O)NC(=O)/C(C)=C\C=C/C(C)C(O)C(C)C(O)C(C)C(OC(C)=O)C1C (stereo unspecified)
inactive: [1] -4.5% | [2] 6.3% | [3] -2.2% | [4] -5.4% | [5] 6.75% | [6] -16.4%

CCOC(=O)CCC(=O)Oc1cccc2c1C(=O)c1c(OC(=O)CCC(=O)OCC)cccc1C2=O
inactive: [1] 40.5% | [2] 37% | [3] 9.8% | [4] 17.2% | [5] 6.45% | [6] 47.7%

O=[N+]([O-])c1ccc(-n2nnc3ccccc32)nc1
inactive: [1] -3.9% | [2] -4.85% | [3] -7.35% | [4] -16.6% | [5] 7.5% | [6] -9.75%

CC(C)Cc1cn(O)c2nc(=N)nc(N)c-2n1
inactive: [1] 4.95% | [2] -5.6% | [3] -1.7% | [4] -13.6% | [5] 5.8% | [6] 4%

Cc1cc(C)c(C(=O)OCCN(C)C)c(C)c1
inactive: [1] 10.8% | [2] 2% | [3] 9.9% | [4] -5.25% | [5] 0.5% | [6] -0.6%

NNc1nnc(NN)c2ccccc12
inactive: [1] 1.75% | [2] -2.05% | [3] 0.8% | [4] 3.65% | [5] 4.45% | [6] 4.7%

CC1(C)C(N)C(C)(C)C1N (stereo unspecified)
inactive: [1] -0.05% | [2] -14.5% | [3] -0.3% | [4] 11.8% | [5] 17.1% | [6] 2.3%

CN(C)C(=S)Oc1ccc([N+](=O)[O-])cc1Cl
inactive: [1] 17.9% | [2] 6.95% | [3] 4.95% | [4] 19.4% | [5] -3.3% | [6] 29.3%

O=C1OC(CC(=O)c2ccc(Cl)c(Cl)c2)C(Cl)=C1Cl (stereo unspecified)
inactive: [1] 43.1% | [2] 12.3% | [3] 33.1% | [4] 29.9% | [5] 30% | [6] 52.7%

Nc1cc(=O)n(C2CC(O)C(CO)O2)cn1 (stereo unspecified)
inactive: [1] 7.25% | [2] 2.05% | [3] 11.5% | [4] 1.95% | [5] -13.3% | [6] 5.6%
